Values joined by “and” are separate entries in the source; they are usually repeats but may differ in a detail not shown here. Equal values may be shown once.
Legend:
[1] = biological target: T1, Serine/threonine-protein kinase TBK1 (Homo sapiens) (UniProt Q9UHD2); details: at 1 µM;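 also: values are mean inhibition of TBK1, screened as part of the GSK published kinase inhibitor set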
T1 sequence (whole entry): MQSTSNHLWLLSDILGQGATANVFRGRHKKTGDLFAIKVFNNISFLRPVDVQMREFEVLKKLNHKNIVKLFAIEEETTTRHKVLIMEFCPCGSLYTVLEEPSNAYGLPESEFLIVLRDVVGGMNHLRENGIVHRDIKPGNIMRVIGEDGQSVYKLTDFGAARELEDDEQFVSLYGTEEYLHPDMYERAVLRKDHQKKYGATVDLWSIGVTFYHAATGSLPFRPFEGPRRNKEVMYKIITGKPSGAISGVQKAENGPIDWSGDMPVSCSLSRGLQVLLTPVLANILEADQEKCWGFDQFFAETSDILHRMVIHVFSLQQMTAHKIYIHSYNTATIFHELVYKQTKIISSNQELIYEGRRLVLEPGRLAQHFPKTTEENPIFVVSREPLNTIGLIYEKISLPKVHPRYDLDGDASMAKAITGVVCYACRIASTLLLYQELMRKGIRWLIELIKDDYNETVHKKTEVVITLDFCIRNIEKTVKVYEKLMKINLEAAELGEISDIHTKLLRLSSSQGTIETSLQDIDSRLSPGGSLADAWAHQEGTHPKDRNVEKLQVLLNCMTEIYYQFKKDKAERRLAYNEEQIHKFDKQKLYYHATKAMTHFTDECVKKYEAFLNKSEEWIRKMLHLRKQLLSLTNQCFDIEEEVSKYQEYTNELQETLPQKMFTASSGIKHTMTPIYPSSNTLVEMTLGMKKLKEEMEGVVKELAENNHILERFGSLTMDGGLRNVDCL

[2] = biological target: T2, Testis-specific serine/threonine-protein kinase 1 (Homo sapiens) (UniProt Q9BXA7); details: at 0.1 µM
T2 sequence (whole entry): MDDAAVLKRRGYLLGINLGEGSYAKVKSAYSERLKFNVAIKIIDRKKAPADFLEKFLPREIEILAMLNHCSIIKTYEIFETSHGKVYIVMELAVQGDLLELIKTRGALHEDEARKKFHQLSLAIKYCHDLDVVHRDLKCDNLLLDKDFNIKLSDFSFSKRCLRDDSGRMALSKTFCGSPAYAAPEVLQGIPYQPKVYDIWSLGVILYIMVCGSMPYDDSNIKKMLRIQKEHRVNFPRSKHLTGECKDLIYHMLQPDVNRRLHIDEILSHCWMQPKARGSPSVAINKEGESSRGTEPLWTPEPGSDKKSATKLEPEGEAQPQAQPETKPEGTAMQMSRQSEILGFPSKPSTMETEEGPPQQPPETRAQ

[3] = biological target: T2, Testis-specific serine/threonine-protein kinase 1 (Homo sapiens); details: at 1 µM
[4] = biological target: T3, Testis-specific serine/threonine-protein kinase 2 (Homo sapiens) (UniProt Q96PF2); details: at 0.1 µM
T3 sequence (whole entry): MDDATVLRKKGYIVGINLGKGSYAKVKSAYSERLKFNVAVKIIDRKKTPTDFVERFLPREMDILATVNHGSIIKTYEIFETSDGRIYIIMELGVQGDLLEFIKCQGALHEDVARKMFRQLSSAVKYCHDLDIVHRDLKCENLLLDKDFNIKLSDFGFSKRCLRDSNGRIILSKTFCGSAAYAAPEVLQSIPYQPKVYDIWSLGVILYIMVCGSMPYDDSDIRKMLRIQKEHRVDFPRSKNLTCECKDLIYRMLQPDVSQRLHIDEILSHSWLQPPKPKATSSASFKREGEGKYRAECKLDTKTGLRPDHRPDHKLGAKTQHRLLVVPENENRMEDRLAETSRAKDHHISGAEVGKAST

[5] = biological target: T3, Testis-specific serine/threonine-protein kinase 2 (Homo sapiens); details: at 1 µM
[6] = biological target: Casein kinase I isoform alpha (Homo sapiens) (UniProt P48729); details: at 0.1 µM
Casein kinase I isoform alpha (Homo sapiens), sequence (P48729 2-337 limits assumed): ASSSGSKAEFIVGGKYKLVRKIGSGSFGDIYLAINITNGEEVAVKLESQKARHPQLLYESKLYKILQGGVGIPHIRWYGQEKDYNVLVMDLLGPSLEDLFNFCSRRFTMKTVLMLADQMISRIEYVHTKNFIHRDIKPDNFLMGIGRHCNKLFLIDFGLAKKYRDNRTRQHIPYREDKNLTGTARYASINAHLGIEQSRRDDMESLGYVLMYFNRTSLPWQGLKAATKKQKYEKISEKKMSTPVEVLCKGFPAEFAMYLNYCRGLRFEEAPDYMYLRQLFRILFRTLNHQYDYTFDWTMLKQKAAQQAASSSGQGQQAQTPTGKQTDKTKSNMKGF

[7] = biological target: Casein kinase I isoform alpha (Homo sapiens) (UniProt P48729); details: at 1 µM
[8] = biological target: Casein kinase I isoform gamma-1 (Homo sapiens) (UniProt Q9HCP0); details: at 0.1 µM
Casein kinase I isoform gamma-1 (Homo sapiens), sequence (Q9HCP0 whole entry, looked up, canonical isoform): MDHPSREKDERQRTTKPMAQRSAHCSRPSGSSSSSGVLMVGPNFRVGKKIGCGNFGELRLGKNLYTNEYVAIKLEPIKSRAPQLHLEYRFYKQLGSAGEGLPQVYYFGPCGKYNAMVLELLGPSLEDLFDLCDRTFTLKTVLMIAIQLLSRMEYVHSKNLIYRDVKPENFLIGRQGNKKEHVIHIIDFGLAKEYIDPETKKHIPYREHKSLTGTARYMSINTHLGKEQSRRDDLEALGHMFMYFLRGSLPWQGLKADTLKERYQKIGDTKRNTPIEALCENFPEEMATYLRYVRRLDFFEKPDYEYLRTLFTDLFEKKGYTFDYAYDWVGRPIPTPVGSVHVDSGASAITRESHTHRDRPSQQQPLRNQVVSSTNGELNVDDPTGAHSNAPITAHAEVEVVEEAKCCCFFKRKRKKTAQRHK

[9] = biological target: Casein kinase I isoform gamma-1 (Homo sapiens) (UniProt Q9HCP0); details: at 1 µM
[10] = biological target: Casein kinase I isoform gamma-2 (Homo sapiens) (UniProt P78368); details: at 0.1 µM;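 also: values are mean inhibition figures reported as part of the GSK PKIS dataset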
Casein kinase I isoform gamma-2 (Homo sapiens), sequence (P78368 whole entry, looked up, canonical isoform): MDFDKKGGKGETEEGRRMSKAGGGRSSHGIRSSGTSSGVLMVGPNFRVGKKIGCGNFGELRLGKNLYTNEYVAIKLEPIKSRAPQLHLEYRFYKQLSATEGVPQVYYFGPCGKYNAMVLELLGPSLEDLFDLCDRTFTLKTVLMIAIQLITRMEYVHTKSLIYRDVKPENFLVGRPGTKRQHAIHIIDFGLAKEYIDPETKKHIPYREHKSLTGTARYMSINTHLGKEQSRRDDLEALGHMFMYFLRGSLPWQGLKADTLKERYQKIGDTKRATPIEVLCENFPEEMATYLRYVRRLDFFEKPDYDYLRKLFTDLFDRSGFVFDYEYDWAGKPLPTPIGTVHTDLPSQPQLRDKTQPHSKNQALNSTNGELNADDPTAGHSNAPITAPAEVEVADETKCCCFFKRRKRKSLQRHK

| Structure (SMILES) | inhibition [1] | inhibition [2] | inhibition [3] | inhibition [4] | inhibition [5] | inhibition [6] | inhibition [7] | inhibition [8] | inhibition [9] | inhibition [10] |
| --- | --- | --- | --- | --- | --- | --- | --- | --- | --- | --- |
| O=C(O[C@H]1CN[C@H](C#Cc2cc3ncnc(Nc4ccc(OCc5cccc(F)c5)c(Cl)c4)c3s2)C1)N1CCOCC1 | 2.81% | 4.44% | 7.27% | 3.43% | 5.27% | 2.97% | 4.43% | 4.56% | 5.41% | 4.99% |
| COc1ccccc1-c1cc(/C=C2\C(=O)Nc3ncc(Br)cc32)cc(Br)c1O | 6.07% | 4.24% | 6.09% | 2.5% | 1.91% | 2.91% | 5.66% | 5.05% | 5.44% | 3.14% |
| COc1cc(Nc2ncc(-c3ccccc3)o2)cc(OC)c1 | 4.2% | 4.25% | 4.53% | 2.32% | 2.49% | 4.52% | 3.47% | 4.39% | 4.78% | 4.11% |
| CC1(C)CC(n2cnc(-c3ccc(F)cc3)c2-c2ccnc(N)n2)CC(C)(C)N1 | 0.35% | 1.43% | 2.2% | 0.62% | 2.34% | 12.5% | 58.5% | 0.31% | 2.25% | 0.35% |
| CS(=O)(=O)CCNCc1ccc(-c2ccc3ncnc(Nc4ccc(OCc5cccc(C(F)(F)F)c5)cc4)c3c2)o1 | 6.44% | 5.83% | 4.35% | 2.31% | 2.41% | 5.05% | 6.4% | 3.46% | 4.57% | 3.14% |
| CN1CCC(C(=O)Nc2n[nH]c3nc(-c4ccc(O)cc4)c(Br)cc23)CC1 | 6.1% and 2.08% | 5.11% and 0.23% | 7.56% and 2.61% | 3.45% and 1.03% | 5.78% and 1.94% | 2.56% and 1.97% | 5.54% and 3% | 0.95% and 1.75% | 4.18% and 2.3% | 1.05% and 1.85% |
| Nc1ncnc2occ(-c3ccc(NC(=O)Nc4cc(C(F)(F)F)ccc4F)cc3)c12 | 6.12% and 3.01% | 0.74% and -0.54% | -2.13% and 0.25% | 0.34% and -1.88% | -2.39% and -1.51% | -0.66% and -1.83% | 4.18% and -1.62% | 1.37% and -1.43% | 5.11% and 0.87% | 0.83% and -2.39% |
| O=C(O[C@H]1CN[C@H](C#Cc2cc3ncnc(Nc4ccc5c(ccn5Cc5cc(F)ccc5F)c4)c3s2)C1)N1CCOCC1 | 2.11% | 3.63% | 4.15% | 2.52% | 1.57% | 2.93% | 5.4% | 4.17% | 5.41% | 3.09% |
| OCCCNc1nccc(-c2c(-c3ccc(F)cc3)nn3cc(C(F)(F)F)ccc23)n1 | 5.25% | 1.75% | -0.99% | 1.56% | -2.79% | 8.54% | 28.7% | 1.82% | 4.37% | 0.31% |
| COC(=O)Nc1nc2ccc(Oc3ccc(NC(=O)Nc4cc(C(F)(F)F)ccc4F)cc3)cc2s1 | -0.01% | 0.44% | 1.02% | -1.47% | 0.19% | -1.12% | 3.01% | -0.2% | -0.02% | -0.36% |
| CC1=C(C(=O)Nc2ccc3[nH]ncc3c2)C(c2ccc(F)cc2)N=C(c2ccc(C(F)(F)F)nc2)N1 (stereo not given) | 2.03% | 1.72% | -0.03% | 0.88% | -1.54% | 0.89% | 2.81% | 3.19% | 2.72% | 0.59% |
| Fc1ccc(Nc2nccc(-c3c(-c4ccc(C(F)(F)F)cc4)nn4ncccc34)n2)cc1F | 5.12% | 2.94% | 0.83% | 0.43% | -1.83% | 8.3% | 5.37% | 3.69% | 4.68% | 1.53% |
| Cc1nnc(-c2cccc(-c3ccc(C(=O)NCC4CC4)cc3)c2)o1 | 6.92% | 4.11% | 5.87% | 2.89% | 3.75% | 1.99% | 5.86% | 4.47% | 4.29% | 2.71% |
| COc1cccc(Nc2nccc(-c3cnn4ncccc34)n2)c1 | 22.9% | 2.07% | 12.8% | 0.21% | 0.62% | 14.9% | 48% | 2.61% | 20.5% | 4.45% |
| COC(=O)Nc1nc2cc(Oc3ccc(NC(=O)Nc4ccccc4)cc3)ccc2[nH]1 | 2.25% | 3.86% | 4.03% | 2.21% | 4.11% | 0.93% | 2.7% | 2.12% | 2.12% | 2.17% |
| COc1ccc(Nc2ncc(-c3ccccc3)o2)cc1OC | 10.7% | 0.54% | 1.75% | 0.12% | 0.02% | 3.39% | 6.61% | 0.83% | 3.24% | 0.28% |

| Structure (SMILES) | inhibition [1] | inhibition [2] | inhibition [3] | inhibition [4] | inhibition [5] | inhibition [6] | inhibition [7] | inhibition [8] | inhibition [9] | inhibition [10] |
| --- | --- | --- | --- | --- | --- | --- | --- | --- | --- | --- |
| CN(C)CCNC(=O)Nc1ccc(N(C)c2ccnc(Nc3ccc(CS(C)(=O)=O)cc3)n2)cc1 | 5.74% | 2.28% | 5.73% | 0.57% | -1.45% | 2.02% | 5.94% | 3.74% | 4.96% | 4.73% |
| CS(=O)(=O)Nc1ccc(-c2ccc3c(NC(=O)C4CC4)n[nH]c3c2)cc1 | 7.65% | 2.9% | 2.78% | 0.58% | -0.76% | -2.5% | 3.8% | 2.55% | 4.34% | 1.91% |
| CCn1c(-c2nonc2N)nc2cncc(C(=O)NCCNC)c21 | 9.32% | 7.08% | 32.1% | 2.36% | 1.74% | 4.37% | 4.77% | 4.39% | 5.89% | 3.81% |
| Cc1ccc(-c2cc3c(NC(=O)C4CC4)ncnc3o2)cc1 | 10.1% | 3.8% | 4.18% | 1.75% | 0.28% | 4.85% | 5.25% | 3.74% | 4.78% | 2.32% |
| CCCNc1cccc(-n2ncc3c(N/N=C/c4ccncc4)ncnc32)c1 | 20.2% | 1.42% | 6.17% | 0.21% | 3.17% | 0.14% | 1.89% | 0.84% | 1.57% | 1.79% |
| CS(=O)(=O)CCNCc1ccoc1-c1ccc2ncnc(Nc3ccc(OCc4ccccc4)cc3)c2c1 | -2.25% | 0.51% | 0.84% | 1.17% | 0.75% | 1.49% | -0.39% | 0.5% | 1.25% | 0.24% |
| c1cnn2ncc(-c3ccnc(NCCCN4CCOCC4)n3)c2c1 | 1.95% | 3.58% | 2.58% | 2.3% | 1.85% | 2.74% | 16.4% | 3.57% | 4.83% | 3.07% |
| CC(C)c1ccc(-c2cc(-c3c[nH]nc3-c3ccccn3)ccn2)cc1 | -0.11% | 0.45% | 0.81% | -0.82% | -1.06% | 3.57% | 9.88% | 0.64% | 2.41% | 0.19% |
| COc1ccc2ncn(-c3cc(O[C@H](C)c4ccccc4C(F)(F)F)c(C(N)=O)s3)c2c1 | -0.87% | 1.48% | 1.53% | -0.29% | 0.97% | 0.31% | 2.23% | -1.06% | -0.1% | -0.92% |
| COc1c(C(N)=O)cc(-c2ccc(Cl)cc2)cc1-c1ccc(S(N)(=O)=O)cc1 | 3.5% | 4.67% | 5.11% | 2.57% | 2.89% | 5.95% | 12.6% | 4.33% | 6.12% | 4.61% |
| CN1CCC(n2cnc(-c3ccc(F)cc3)c2-c2ccnc(NCCO)n2)CC1 | 7.57% | 4.44% | 6.56% | 3.07% | 4.33% | 37% | 73.4% | 4.15% | 8.74% | 2.94% |
| CCS(=O)(=O)c1ccc(OC)c(Nc2ncc(-c3cccc(F)c3)o2)c1 | 11.5% | 6.42% | 5.86% | 3.41% | 3.46% | 5.47% | 7.11% | 4.64% | 5.04% | 3.91% |
| CS(=O)(=O)Nc1ccc(-c2cc(-c3ccccc3)cc(C(N)=O)c2N)cc1 | 2.08% | 2.3% | 2.85% | 0.46% | 1.61% | 0.02% | 2.47% | 0.73% | 0.84% | 0.2% |
| Nc1nonc1-c1nc2cnccc2n1C1CC1 | 15.3% and 9% | 3.32% and 4.38% | 14.5% and 17.5% | 1.12% and 1.1% | -1.21% and 1.4% | 6.95% and 4.09% | 6.23% and 9.54% | 3.2% and -1.18% | 3.96% and -0.27% | 1.76% and -1.82% |
| O=C(Nc1n[nH]c2nnc(-c3cccnc3)cc12)C1CC1 | 1.3% | 0.18% | 1.92% | -0.11% | 0.95% | -0.76% | -2.19% | -0.63% | 0.33% | -0.76% |

From ChEMBL document CHEMBL1961873, “Compounds: GSK PKIS; Assays: Nanosyn kinase panel” (2012)
